# TrxR1 substrate = qHTS Assay for Substrates of Mammalian Selenoprotein Thioredoxin Reductase 1 (TrxR1): qHTS | Thioredoxin reductase 1, cytoplasmic (Rattus norvegicus), O89049 | actives 0.01% (n = 390,000) | AID 588456, 2011 | Potency, µM (series often up to 114 µM), inactives show at the top dose activity change, negative = substrate turnover | purified TrxR1 substrate turnover, NADPH consumption readout; also: nearly all actives have a fitted effect of over 50% in size
#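 Rat TrxR1, dispensed at 90 nM, was prereduced with 400 uM NADPH (final) for 5 min at ~22 deg C, then incubated with compound 15 min before 400 uM selenite. A first-read NADPH fluorescence drop versus no-compound background flagged substrates.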
# mIDH1 inhibitor = qHTS for Inhibitors of mutant isocitrate dehydrogenase 1 (IDH1): qHTS; Isocitrate dehydrogenase [NADP] cytoplasmic (Homo sapiens), O75874; Potency, µM (doses to about 76.6 µM), for the others: at the top dose activity change, negative = inhibition, most hits filed as inhibitors; IDH1-R132H enzyme, NADPH consumption, diaphorase/resazurin fluorescence; actives 0.093% (n = 390,000); also: nearly all actives have a fitted effect of over 65% in size
#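 IDH1-R132H (0.5 ug/mL) preincubated 30 min with compound, then NADPH (0.016 mM) and alpha-KG (2 mM) added; 80 min at RT, pH 7.5. Remaining NADPH coupled via diaphorase/resazurin to fluorescence (540/590 nm); concentration-response curves normalized to no-enzyme control.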
# Sfp PPTase inh = qHTS Assay for Inhibitors of Bacillus subtilis Sfp phosphopantetheinyl transferase (PPTase); 4'-phosphopantetheinyl transferase ffp (Bacillus subtilis), Q9F4F7; Biochemical Sfp PPTase activity, qHTS; Potency, µM, without a hit: largest response in the series, negative = inhibition, actives largely listed as inhibitors; actives 3.5% (n = 310,000); AID 1490, 2009;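 also: the enzyme is Sfp with the accession as filed and its product quenches rhodamine fluorescence; 0% = enzyme reaction without inhibitor and -100% = no enzyme wells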
#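 Step 1, compound plus 15 nM Sfp-PPTase, 15 min, room temperature. Step 2, add rhodamine-CoA (5 uM) and BHQ-2-YbbR (12.5 uM). Step 3, read 525/598 nm fluorescence at 0 and 30 min.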
# TrxR1 inh = qHTS Assay for Inhibitors of Mammalian Selenoprotein Thioredoxin Reductase 1 (TrxR1): qHTS | Potency, µM (titrated, usually from 114 µM), without a hit: top-dose activity change, negative = inhibition, actives largely listed as inhibitors | Thioredoxin reductase 1, cytoplasmic (Rattus norvegicus), O89049 | recombinant rTrxR1, NADPH fluorescence consumption, selenite substrate | AID 588453, 2011 | actives 1% (n = 390,000); also: nearly all actives have a fitted effect of over 65% in size
#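 Rat TrxR1 (90 nM in the dispensed reagent) was pre-reduced with 400 uM NADPH for 5 min at room temperature, then incubated with compound for 15 min. After 400 uM selenite was added, NADPH fluorescence (Ex 340/Em 450 nm) was followed for 8 min.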
# VDR inhibitor = Inhibitors of the vitamin D receptor (VDR): qHTS. VDR-SRC2-3 peptide fluorescence polarization, 2 h. actives 0.93% (n = 400,000). Potency, µM, for the others: max response, negative = inhibition, most hits filed as inhibitors
# Target sequence (P11473 whole entry, looked up): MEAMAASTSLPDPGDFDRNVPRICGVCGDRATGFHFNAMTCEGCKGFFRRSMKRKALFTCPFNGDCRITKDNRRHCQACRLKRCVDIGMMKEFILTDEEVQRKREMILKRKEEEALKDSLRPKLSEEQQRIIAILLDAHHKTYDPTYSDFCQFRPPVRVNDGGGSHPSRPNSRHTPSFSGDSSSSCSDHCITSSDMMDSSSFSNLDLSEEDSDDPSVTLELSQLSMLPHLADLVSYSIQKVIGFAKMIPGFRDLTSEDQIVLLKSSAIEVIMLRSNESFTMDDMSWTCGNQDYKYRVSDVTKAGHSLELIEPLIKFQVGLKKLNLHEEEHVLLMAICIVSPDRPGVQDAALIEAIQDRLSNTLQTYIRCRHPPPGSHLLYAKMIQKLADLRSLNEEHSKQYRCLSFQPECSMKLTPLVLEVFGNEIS
#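 Fluorescence polarization assay measuring small-molecule disruption of VDR binding to the coregulator peptide SRC2-3. Compounds were pin-transferred (23 nl) into the reagent mix and incubated 2 h at room temperature before reading.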
# PLK1 PBD block = qHTS for Inhibitors of PLK1-PDB (polo-like kinase 1 - polo-box domain): Primary Screen | Serine/threonine-protein kinase PLK1 (Homo sapiens), P53350 | Plk1 PBD binding of FITC phosphopeptide, fluorescence polarization | Potency, µM, inactives show max response, negative = inhibition, most hits filed as inhibitors | actives 2.8% (n = 360,000); also: series mostly up to about 57 µM; nearly all actives have a fitted effect of over 65% in size
# An asterisk follows results filed as active; ? = inconclusive; nt = not tested or not shown; ! = not confirmed by another sample; [ ] = dose if it differs, or a comment. Rows were chosen to be rich in hits. Some 5.2% of all compounds tested hit in one or more screens of this group. Calls follow the shape of the dose curve; as a rule, active = well fitted curve in the direction sought with a large enough effect; inconclusive = small, poorly fitted or top-dose-only effect, or another doubt; inactive = no such curve, though single readings can be large; an effect the other way counts as inactive or inconclusive. Unless noted, % is scaled to controls: 0 for no effect and ±100 for the full control effect; potency is read from the fitted curve at half-maximal effect.
SMILES,TrxR1 substrate,mIDH1 inhibitor,Sfp PPTase inh,TrxR1 inh,VDR inhibitor,PLK1 PBD block
CO[C@@H](CCO)C[C@H]1O[C@H](C(=O)OC(C)C)CC[C@@H]1C,nt,nt,?,nt,1.8%,nt
Cc1ccc(N2CC(C(=O)NCCS(=O)(=O)N3CCN(c4ccccc4F)CC3)CC2=O)cc1 (stereo not drawn),-10.0%,-7.1%,15.5%,-9.7%,?,10.6µM*
O=c1c(O)c(-c2ccccc2)oc2cccc(O)c12,nt,nt,12.4%,nt,14.6%,nt
Cc1ccc2oc(-c3ccc(C)c(NC(=O)COc4ccc(Cl)cc4)c3)nc2c1,6.1%,nt,nt,15.3%,nt,nt
CCOc1ccc(-c2nnc(SCC(=O)Nc3cc(C)ccc3OC)o2)cc1,-1.1%,6.6%,nt,28.2µM*,6.3%,nt
Cc1nc(/C(=N/O)C(N)=O)cs1,6.0%,-10.1%,56.2µM*,30.2%,-6.9%,23.8µM*
CN(C)CCCN(C(=O)c1ccc2c(c1)CCCC2)c1nc2ccc(Cl)cc2s1,-8.4%,7.4%,35.5µM*,-9.1%,-7.8%,-11.0%
N[C@@H](CS(=O)O)C(=O)O,-0.9%[57.1 µM],nt,56.2µM*,?,17.0%,nt
COc1ccc(COC[C@H](C)[C@H](O)[C@@H](C)[C@H]2OC(=O)[C@@H]2C)cc1,-3.4%,3.8%,7.7%,7.94µM*!,-19.2%,-17.3%
COC(=O)c1c(-c2cccnc2)csc1NC(=O)c1cc(C)on1,0.7%,-7.5%,-66.3%,14.6%,79.4µM*,6.7µM*
Cc1ccc(-c2nc(CS(=O)(=O)CC(=O)N3CCN(C)CC3)c(C)o2)cc1,1.4%,-8.8%,7.6%,18.0%,-4.4%,-2.6%
COc1cc(OC)cc(C(=O)NC(=S)Nc2nnn(C)n2)c1,8.2%,21.4%,35.5µM*,?,-12.4%,?
Cc1ccccc1NS(=O)(=O)c1ccc(F)cc1,-4.7%,12.5%,21.5%,-1.1%,-2.6%,0.9%
CCOC(=O)c1c(C)[nH]c(O)c1C=Nc1ccccc1,4.9%[57.1 µM],0.5%,?,4.5%[57.1 µM],-13.5%,-12.4%
Cn1c2c(c3cnc4cc(Cl)ccc4c31)CN(Cc1ccc(Cl)cc1)CC2,4.8%[0.0914 µM],nt,nt,-1.8%,10.5%,nt
COc1ccc(N2CCN(C(=O)c3ccc(N(C)S(=O)(=O)c4ccc(OC)cc4)cc3)CC2)cc1,2.6%[57.1 µM],6.6%,-2.9%,6.7%[57.1 µM],89.1µM*,13.4µM*
CN(Cc1cccc(Cl)c1Cl)CC(O)COc1ccccc1 (stereo not drawn),-10.4%,8.1%,-9.0%,6.7%,-21.1%,-16.1%
CCn1c(C)cc(/C=C2/NC(=O)N(Cc3ccccc3F)C2=O)c1C,3.9%,-3.3%,6.3%,-15.0%,-7.2%,-15.5%
CCC(Sc1n[nH]c(=O)[nH]c1=O)C(=O)OCc1ccccc1 (stereo not drawn),5.7%,6.8%,?,6.7%,10.5%,-26.4%
CCCCCCCCN1C(=O)[C@H](CC(=O)N2CCC(c3ccccc3)CC2)C[C@@]2(C(=O)OC)CC(C)(C)CC=C12,nt,nt,nt,nt,nt,-8.1%
CC(C)(C)NC(=O)C(=O)NN=C1CCCCCCCCCCC1,-4.9%,-2.0%,79.4µM*,-19.5%,12.9%,1.3%
COc1ccccc1-n1c(-c2ccccc2)c[nH]c1=S,6.7%,6.6%,10µM*,0.3%,-17.0%,-2.6%
Cc1cc2oc(=O)cc(Cn3ccnc3)c2cc1Cl,-4.5%,-15.4%,20.7%,12.6%,-20.3%,-6.9%
Cc1nn(-c2ccccc2)c(OC(=O)C(C)(C)C)c1Sc1ccccc1,-3.2%,-0.2%,nt,50.7%,79.4µM*,nt
COc1cccc(-c2nn(-c3ccccc3)cc2CN(C)Cc2c(C)nc3ccccn23)c1,12.5%,4.7%,56.2µM*,26.8%,14.9%,2.9%
SMILES,TrxR1 substrate,mIDH1 inhibitor,Sfp PPTase inh,TrxR1 inh,VDR inhibitor,PLK1 PBD block
Cc1[nH]ccc(=O)c1OCc1c(Cl)cccc1Cl,3.0%,5.9%,6.1%,12.4%,9.8%,-0.2%
Cc1noc(C)c1-c1ccc(C(=O)N2CCN(C)CC2)c2occc12,nt,nt,nt,nt,nt,0.2%
COc1ccc(-c2cnc(C)o2)cc1S(=O)(=O)Nc1ccc(OC(F)(F)F)cc1,-7.2%[57.1 µM],-12.3%,nt,-7.4%[57.1 µM],5.0%,nt
Oc1ccc(/C=N/n2c(-c3ccccc3)n[nH]c2=S)cc1,1.0%,-4.5%,-1.6%,-9.3%,-3.3%,-10.4%
Cc1ccc(S(=O)(=O)N2CCC(C(=O)N(C)C3CCS(=O)(=O)C3)CC2)cc1 (stereo not drawn),12.0%[57.1 µM],1.6%,8.5%,17.7%[57.1 µM],-13.2%,5.97µM*
CC(OC(=O)c1cccc(S(=O)(=O)N2CCN(C)CC2)c1)C(=O)Nc1ccc(C(N)=O)cc1 (stereo not drawn),4.4%,10.4%,nt,11.4%,-20.6%,-2.4%
CCOC(=O)C(=Cc1ccc(-n2ccnc2)cc1)C(=O)OCC,-1.3%,-7.6%,-29.4%,20µM*,?,?
COc1ccccc1NC(=S)NC(=O)c1ccc(-c2ccc(Cl)cc2)o1,8.1%,0.0%,17.8µM*,-12.8%,6.7%,-11.1%
CC(=O)N1CCN(C(=O)CSc2ncnc3sc(C)c(C)c23)CC1,10.2%[11.4 µM],1.6%,nt,-1.6%[11.4 µM],-7.6%,29.9µM*
CC1CCCCN1S(=O)(=O)c1ccc(C(=O)N(CCCN(C)C)c2nc3ccc(Br)cc3s2)cc1 (stereo not drawn),5.1%,-0.9%,50.1µM*,28.5%,-8.7%,-4.2%
Cc1c(NC(=O)c2cc(-c3ccccc3)nc3ccccc23)c(=O)n(-c2ccccc2)n1C,-5.8%,8.6%,nt,-8.6%,-4.0%,0.1%
FC(F)(F)c1ccccc1-c1cncnc1NCCN1CCOCC1,nt,nt,1.3%,nt,44.7µM*,nt
Cc1ccc(N2C(=O)C3C4C=CC(CC4)C3C2=O)cc1[N+](=O)[O-] (stereo not drawn),0.6%,5.5%,31.6µM*,20.4%,-8.7%,-1.1%
COc1ccc(NS(=O)(=O)c2cc(NC(=O)c3ccc(Cl)cc3)ccc2N2CCOCC2)cc1,3.1%,-1.4%,nt,21.2%,6.2%,17.7%
O=C(O)/C=C\C(=O)Nc1cccc(NC(=O)c2ccccc2)c1,-2.0%,-3.6%,-9.8%,?,2.1%,-1.6%

# Source: PubChem
